# Laboratory results taken from paper PMC4336329 (PLoS ONE, 2015).
# The whole screen tested about 310,000 compounds, of which about 2,200 (0.71%) showed an effect of 50% or more. Effects have a minus sign here. The full list was thinned out, with strong results kept by preference.
# Target: human ether-à-go-go-related gene (hERG) potassium channel (human, UniProt Q12809)
# Test: primary screen, population patch clamp on CHO cells stably expressing hERG; higher = less effect of the substance
# Chain of human ether-à-go-go-related gene (hERG) potassium channel (Q12809 whole entry, looked up): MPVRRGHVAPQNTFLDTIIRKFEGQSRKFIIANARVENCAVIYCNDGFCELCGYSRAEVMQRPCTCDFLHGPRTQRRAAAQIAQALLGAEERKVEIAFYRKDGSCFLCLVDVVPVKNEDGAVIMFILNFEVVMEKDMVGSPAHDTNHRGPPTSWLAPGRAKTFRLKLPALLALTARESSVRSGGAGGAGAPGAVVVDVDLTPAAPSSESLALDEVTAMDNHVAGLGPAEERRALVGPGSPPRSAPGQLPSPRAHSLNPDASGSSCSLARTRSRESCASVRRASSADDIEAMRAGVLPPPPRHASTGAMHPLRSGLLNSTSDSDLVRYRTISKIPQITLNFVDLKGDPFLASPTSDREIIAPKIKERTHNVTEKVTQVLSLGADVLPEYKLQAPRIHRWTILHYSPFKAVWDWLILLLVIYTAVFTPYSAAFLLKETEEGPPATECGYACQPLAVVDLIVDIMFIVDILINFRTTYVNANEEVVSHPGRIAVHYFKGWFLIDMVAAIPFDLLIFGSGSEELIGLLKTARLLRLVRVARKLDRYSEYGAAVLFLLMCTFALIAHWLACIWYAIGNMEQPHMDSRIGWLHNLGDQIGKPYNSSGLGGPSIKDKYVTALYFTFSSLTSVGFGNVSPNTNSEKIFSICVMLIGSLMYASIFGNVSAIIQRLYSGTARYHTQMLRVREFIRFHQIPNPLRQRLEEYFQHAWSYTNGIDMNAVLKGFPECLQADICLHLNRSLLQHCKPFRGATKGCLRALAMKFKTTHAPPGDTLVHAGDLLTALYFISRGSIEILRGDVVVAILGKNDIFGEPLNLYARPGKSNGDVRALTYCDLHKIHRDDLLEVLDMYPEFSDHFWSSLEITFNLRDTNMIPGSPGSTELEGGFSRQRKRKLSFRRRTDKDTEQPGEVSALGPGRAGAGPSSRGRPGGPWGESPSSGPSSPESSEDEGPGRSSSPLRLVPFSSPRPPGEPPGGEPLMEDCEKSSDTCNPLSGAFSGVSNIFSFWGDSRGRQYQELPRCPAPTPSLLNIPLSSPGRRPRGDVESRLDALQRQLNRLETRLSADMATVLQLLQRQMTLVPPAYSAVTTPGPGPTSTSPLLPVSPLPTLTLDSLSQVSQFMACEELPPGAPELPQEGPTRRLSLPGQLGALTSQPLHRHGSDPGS
row,Structure (SMILES),"hERG current change (%, negative = inhibition) at 1uM [%]"
1,CC1(c2ccc([N+](=O)[O-])cc2)Nc2ccccc2S1 (stereo not drawn),10.9
2,COc1ccc(/C=C(\NC(=O)c2ccc([N+](=O)[O-])cc2)C(=O)NCCCn2ccnc2)cc1,-14.4
3,Cl.Fc1ccc(C(OCCN2CCCC2)c2ccc(F)cc2)cc1,-37.9
4,Oc1ccc(C[C@H]2CNCCN2CCc2cccc(F)c2)cc1,7.34
5,COc1ccc(C(=O)C2CCCN(Cc3cccn3-c3nccs3)C2)cc1F (stereo not drawn),-91.4
6,Nc1nc(SCC(=O)c2cccc([N+](=O)[O-])c2)n[nH]1,5.93
7,CCC1CCCN1Cn1cnc2c([nH]c3ccc(OC)cc32)c1=O (stereo not drawn),-35.8
8,COc1ccc2occ(C(=O)c3coc4ccc(O)c(CN(C)C)c34)c2c1.Cl,-29.5
9,CCN(CC)CCNc1nc2c(c(=O)[nH]c(=O)n2C)n1CC(O)COc1ccc(Cl)cc1Cl (stereo not drawn),-66.1
10,COc1cc(O)c(C(CCN2CCCCC2)c2ccc(N(C)C)cc2)c(OC)c1 (stereo not drawn),10.3
11,CN1C2CCC1CC(NC(=O)c1ccc([N+](=O)[O-])cc1)C2 (stereo not drawn),12.1
12,COc1cccc(OCC(=O)NNC(=O)c2cccs2)c1,9.89
13,CC(=O)N1CCN(C(=S)NC(=O)c2ccc(S(=O)(=O)N3CCOCC3)cc2)CC1,13.2
14,CCOC(=O)C(C)Sc1nnc(Cn2c(=O)sc3ccccc32)n1-c1ccccc1 (stereo not drawn),4.98
15,CC(C)c1ccc(N(CC(=O)Nc2ccc(S(=O)(=O)N3CCOCC3)cc2)S(C)(=O)=O)cc1,21.3
16,CCCN(c1ccc(OCC)cc1)S(=O)(=O)c1ccc2c(c1)CCN2C(=O)CCC(=O)O,12.5
17,COc1ccc(CCNC(=O)c2c(C)nc3ccccn23)cc1OC,-9.75
18,Cc1ccc(SC[C@H](c2ccccc2)N2CCN(CCc3ccccc3)CCC2=O)cc1,-10.2
19,CCOc1ccc(NC(=O)CN2CCN(CC(=O)Nc3ccc(OC)cc3OC)CC2)cc1,-58.2
20,CCC(CC)C(=O)Nc1ccc(C)c(O)c1,5.34
21,c1csc(CNc2nc3ccccc3n2CCN2CCOCC2)c1,-9.4

row,Structure (SMILES),"hERG current change (%, negative = inhibition) at 1uM [%]"
1,CCOC(=O)N1CCN(c2ncnc3c2oc2nc(C(C)C)c4c(c23)CCC4)CC1,6.16
2,Cc1ccc(Cn2c(=N)c(C(=O)NCc3ccco3)cc3c(=O)n4ccccc4nc32)cc1,-67.9
3,CCOC(=O)C1(CCc2ccccc2)CCN(C2Cc3ccccc3C2)CC1,-18.7
4,CC(OC(=O)c1ccc2ncsc2c1)C(=O)Nc1ncc(Cl)cc1Cl (stereo not drawn),8.58
5,CN(c1ccc(OCC(=O)NCc2cccnc2)cc1)S(=O)(=O)c1ccc(Cl)cc1,-4.28
6,O=C(CN1CCCCCC1)Nc1ccc(Br)cn1,3.88
7,COc1ccc(C(=O)NC2CC2)cc1OC1CCN(Cc2ccccc2O)CC1,-91.5
8,Cc1cccc(S(=O)(=O)Nc2ccc(-c3ccc4nncn4n3)cc2)c1,-85.6
9,CCCn1c(=N)n(CC(O)COc2cccc(C)c2)c2ccccc21.Cl (stereo not drawn),-60
10,O=C(NCCc1nc2ccccc2[nH]1)/C(=C/c1ccc2c(c1)OCO2)NC(=O)c1ccccc1Cl,-49.9
11,CC(=O)N1CCN(c2nc(-c3ccco3)c3c(c2C#N)CC(C)(C)SC3)CC1,7.62
12,COc1ccc(CN2CCCC(C(=O)c3ccc(Cl)cc3)C2)cc1Cn1cccn1 (stereo not drawn),-78.4
13,COCC(=O)N1CCC(n2nccc2NC(=O)c2ccccc2OC)CC1,14.1
14,CCOc1ccc(Nc2nc(N)nc(CN(C)C3CCCCC3)n2)cc1,-58.2
15,Cc1c(Br)c([N+](=O)[O-])nn1C(C)C(=O)NCc1cccnc1 (stereo not drawn),-7.67
16,COc1cccc(C(=O)OCC(=O)NC(C)CCc2ccccc2)c1O (stereo not drawn),13.8
17,CCOc1ccc2nc(SCC(=O)N(CC(C)C)c3c(N)n(Cc4ccccc4)c(=O)[nH]c3=O)[nH]c2c1,9.81
18,CCn1nc(C(C)C)cc1C(=O)N1CCCC(CO)(Cc2ccc(F)cc2F)C1 (stereo not drawn),5.81
19,Cc1cc(-n2cccn2)ccc1CN1CCN(C2CCCC2)C(CCO)C1 (stereo not drawn),-54.2
20,COc1ccc(C(=O)NC2CCCCCCC2)cc1OC,9.08
21,CCN(CC)c1ccc(/C=N/NC(=S)NC)c(O)c1,4.81

row,Structure (SMILES),"hERG current change (%, negative = inhibition) at 1uM [%]"
1,O=C(O)CCC(=O)Nc1cccc(-c2csc(-c3ccccc3)n2)c1,4.25
2,CCOC(=O)c1c(NC(=O)C2C3C=CC(C3)C2C(=O)O)sc2c1CC(C)(C)OC2 (stereo not drawn),2.99
3,CCOCCCNC(=S)Nc1ccc2nc(N3CCOCC3)cc(C)c2c1,9.64
4,CCCCC(=O)Nc1cccc(NC(=O)c2cccnc2Cl)c1,6.85
5,CCCn1ncc(CN2CCC(n3nccc3NC(=O)c3ccccc3Cl)CC2)c1C,-47.6
6,COc1ccc(CN2CCCC(C(=O)c3ccc(Cl)cc3)C2)c(OC)c1 (stereo not drawn),-53.6
7,COc1ccc(C(=O)N2CCN(C3CCCCC3)CC2)cc1OC.O=C(O)C(=O)O,-74.2
8,Cl.c1ccc(CNc2c3c(nc4ccccc24)CCC3)cc1,-75.8
9,COc1ccc(CN(C)C(c2ccccc2)c2nnnn2-c2ccccc2C)c(OC)c1C (stereo not drawn),11.5
10,CCOc1ccc(NC(=O)CCNC(=O)Cn2cnc3ccccc3c2=O)cc1,18.9
11,O=C(N/C(=C/c1ccc(F)cc1)C(=O)N1CCCC1)c1ccccc1,25.3
12,COc1ccc(S(=O)(=O)N2CCN(CC(=O)Nc3cccc(F)c3)CC2)cc1,-8.66
13,COc1ccc(O)c(CN2CCC(n3nccc3NC(=O)C3CCCC3)CC2)c1,-28.4
14,CCN1CCN(c2c(Cl)cccc2NC(=O)c2ccc([N+](=O)[O-])cc2)CC1,-15.9
15,CCCOc1ccc(N2C(=O)CC(NCCNc3ccc([N+](=O)[O-])cn3)C2=O)cc1 (stereo not drawn),-57.8
16,c1ccc2c(c1)CCCn1nnnc1-2,6.71
17,CN1/C(=C\C=N\O)C(C)(C)c2ccccc21,14.7
18,C#CCSc1nc(N)c2c(n1)OC(N)=C(C#N)C2c1cccnc1 (stereo not drawn),4.59
19,NC(=O)NC(c1ccc(Cl)cc1)c1ccccc1Cl (stereo not drawn),7.43
20,Cc1c(NC(=O)c2cccc(-c3cc4ccccc4oc3=O)c2)cccc1-c1nc2ncccc2o1,12.7
21,Cc1ccccc1N1CCN(Cc2nc(Cc3ccccc3)no2)CC1,8.68

row,Structure (SMILES),"hERG current change (%, negative = inhibition) at 1uM [%]"
1,c1ccc(CSc2nncn2-c2ccccn2)cc1,7.05
2,CCOC(=O)CSc1ncnc2c(C(=O)OCC)c3n(c12)CCC3,-10.4
3,Cc1ccc2[nH]c(=O)c(CN(CCCN(C)C)C(=O)Nc3ccc(Cl)cc3)cc2c1,-62.7
4,O=C(c1cc(-c2ccc(Cl)cc2)n(-c2ccc(Cl)c(Cl)c2)n1)N1CCOCC1,5.69
5,CC(=O)c1cccc(OCC(O)CN2CCN(S(=O)(=O)c3c(F)cccc3F)CC2)c1.O=C(O)C(=O)O (stereo not drawn),1.4
6,O=C(C1CC1)N1CCN(c2ccnc3cc(Cl)ccc23)CC1,-31.6
7,Cc1nc2c(C(=O)N3CCCC3)cnn2c(C)c1Cc1c(F)cccc1Cl,-11.4
8,CCCCOc1c(Cl)cc(C(=O)N(C)CC(=O)Nc2ccc(N3CCOCC3)cc2)cc1OCC,9.76
9,Cc1ccc(NC(=O)CSc2nnc(-c3ccoc3C)n2CCCN(C)C)cc1Cl,-70.2
10,CCN1CCc2c(C#N)c(N3CCCCC3)nc(N3CCOCC3)c2C1,12.1
11,Cc1ccc(S(=O)(=O)N2CCC(=O)N(CCOCc3cccc(F)c3)CC2)cc1,7.15
12,CCn1c2ccccc2c2cc(CNCc3ccc(OC)cc3OC)ccc21.O=C(O)C(=O)O,-47.5
13,Nc1cccc2c1C(=O)N(C(=O)c1ccc(Cl)c(S(=O)(=O)N3CCCCCC3)c1)C2=O,13.1
14,Cc1cccn2c(=O)c3cc(C(=O)NCC4CCCO4)c(=N)n(C4CCCCC4)c3nc12 (stereo not drawn),-83.7
15,Cc1ccc(S(=O)(=O)NCCC(=O)OCC(=O)N(Cc2ccccc2)C(C)(C)C)cc1C,-0.298
16,Cc1cc2c(=O)n(Cc3ccco3)c(SCC(=O)NCc3ccco3)nc2s1,-0.915
17,Cc1ccc(N2C(=O)C3CC(c4ccccc4)=C4C5C=CC(C6C(=O)N(c7ccc(C)cc7C)C(=O)C56)C4C3C2=O)c(C)c1 (stereo not drawn),3.95
18,COc1ccc(CN2CCN(CCc3ccccc3)C(CCO)C2)c(O)c1 (stereo not drawn),-26.9
19,Cc1cc2c(cc1C)N(Cc1ccc(Cl)cc1)C1=NCCCN12,-28.4
20,COCCNC(=S)NC12CC3CC(CC(C3)C1)C2,11.3
21,CCn1nc(C(=O)NNC(=O)c2ccccc2OCc2c(C)noc2C)c2ccccc2c1=O,9.55
